Test [1] in a line: qHTS RealTime-Glo MT Cell Viability Assay in HEK293 cells - 0 hour (AID 1224880). Also: nearly all actives have a fitted effect of over 45% in size. Also: potency is read from the fitted curve at half-maximal effect. In outline:
(§1)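 Kinetic, non-lysing viability readout. Seed HEK293 (600/well) with reagent, incubate 5 h at 37 C/5% CO2, pin 23 nL compound in DMSO, incubate at 37 C, read luminescence at 0, 8, 16, 24, 32, 40 h.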
Background: In qHTS, concentration-response curves come from the screen itself.

Test [2] can be described thus: A CellTox Green Cytotoxicity Assay to monitor cytotoxicity in HEK293 cells - 32 hour (AID 1224881). Also: nearly all actives have a fitted effect of over 40% in size. In outline: (§2)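 Real-time, in one plate: 600 HEK293 cells/well with dead-cell DNA dye, pinned compound after 5 h, 37 C incubation over 40 h; viable cells give no appreciable fluorescence.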
Test [3] can be described thus: A CellTox Green Cytotoxicity Assay to monitor cytotoxicity in HepG2 cells - 0 hour (AID 1224882). Also: nearly all actives have a fitted effect of over 35% in size. Also: potency is read from the fitted curve at half-maximal effect. In short, it runs like this: (§3)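 Cytotoxicity was tracked as dead-cell DNA fluorescence in HepG2 cells treated with test compounds at 37 C; each time-point value comes from one kinetic series spanning 0, 8, 16, 24, 32 and 40 h.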
Test [4] is described as follows: A CellTox Green Cytotoxicity Assay to monitor cytotoxicity in HepG2 cells - 32 hour (AID 1224883). Also: nearly all actives have a fitted effect of over 50% in size. Also: potency is read from the fitted curve at half-maximal effect. In short, it runs like this: as §3
The nature of test [5]: A CellTox Green Cytotoxicity Assay to monitor cytotoxicity in HEK293 cells - 8 hour (AID 1224884). Also: nearly all actives have a fitted effect of over 35% in size. In outline:
as §2

Test [6] is described as follows: qHTS RealTime-Glo MT Cell Viability Assay in HepG2 cells - 16 hour (AID 1224885). Also: nearly all actives have a fitted effect of over 50% in size. In short, it runs like this: (§4)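 HepG2 cells (600/well) were dispensed with RealTime-Glo reagents, incubated 5 h at 37 °C, then treated with compounds in DMSO for up to 40 h. Nonlytic NanoLuc luminescence reflecting viable cells was read at each stated time point.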
Test [7] is described as follows: qHTS RealTime-Glo MT Cell Viability Assay in HEK293 cells - 24 hour (AID 1224886). Also: top concentration of the series differs between compounds; nearly all actives have a fitted effect of over 50% in size. In outline:
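HEK293 cells seeded with NanoLuc/prosubstrate reagent, rested 5 h at 37 C, then dosed and kept at 37 C up to 40 h. Nonlytic real-time luminescence from viable cells read at 0, 8, 16, 24, 32 and 40 h.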

The nature of test [8]: qHTS RealTime-Glo MT Cell Viability Assay in HEK293 cells - 8 hour (AID 1224887). Also: top concentration of the series differs between compounds; nearly all actives have a fitted effect of over 50% in size. In short, it runs like this: as §1
Test [9] can be described thus: A CellTox Green Cytotoxicity Assay to monitor cytotoxicity in HEK293 cells - 16 hour (AID 1224888). Also: nearly all actives have a fitted effect of over 35% in size. In short, it runs like this:
as §2

Test [10] is described as follows: qHTS RealTime-Glo MT Cell Viability Assay in HepG2 cells - 0 hour (AID 1224889). Also: nearly all actives have a fitted effect of over 50% in size. Also: potency is read from the fitted curve at half-maximal effect. In short, it runs like this: as §4
A short description of test [11]: A CellTox Green Cytotoxicity Assay to monitor cytotoxicity in HepG2 cells - 8 hour (AID 1224890). Also: nearly all actives have a fitted effect of over 45% in size. Also: potency is read from the fitted curve at half-maximal effect. In outline:
as §3

Test [12] in a line: qHTS assay to identify small molecule antagonists of the estrogen receptor alpha (ER-alpha) signaling pathway using the BG1 cell line in the presence of 0.1 nM 17-beta-estradiol - cell viability counter screen (AID 1259241). Also: nearly all actives have a fitted effect of over 40% in size. In short, it runs like this:
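VM7Luc4E2 cells (endogenous full-length ER-alpha, 4xERE-luciferase), cultured 5 days in charcoal-stripped serum, exposed to compounds with 0.1 nM 17beta-estradiol (final) for 22 hr at 37C. Viability read in same wells as live-cell protease fluorescence after 30 min.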

The nature of test [13]: qHTS assay to identify small molecule antagonists of the androgen receptor (AR) signaling pathway using the MDA cell line in the presence of 0.5 nM R1881 - cell viability counter screen (AID 1259242). Also: nearly all actives have a fitted effect of over 45% in size. Also: potency is read from the fitted curve at half-maximal effect. In outline:
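Cells seeded at 3,000/well and allowed 5 hr at 37C, 0% CO2 before compound transfer and R1881 (0.5 nM final) addition; 16 hr later, live-cell protease fluorescence indicated cytotoxicity.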

Test [14] concerns the target Estrogen receptor (Homo sapiens) (UniProt P03372). The test can be described thus: qHTS assay to identify small molecule antagonists of the estrogen receptor alpha (ER-alpha) signaling pathway using the BG1 cell line in the presence of 0.1 nM 17-beta-estradiol (AID 1259244). Also: nearly all actives have a fitted effect of over 50% in size. In outline: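 Luciferase signal from VM7Luc4E2 ERE-reporter cells, co-dosed with test compound and 0.1 nM final 17beta-estradiol for 22 h, read with ONE-Glo.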

Test [15] can be described thus: qHTS assay to identify small molecule phospholipidosis (PLD) inducers (AID 1259344; active = well fitted curve in the direction sought with a large enough effect; an effect the other way counts as inactive or inconclusive). In short, it runs like this:
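After 4 h attachment on collagen I, HepG2 cells were dosed with compound alongside LipidTOX Red, kept 24 h at 37 C, fixed, and imaged for lamellar phospholipid pits.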

Test [16] can be described thus: qHTS assay to identify small molecule HDAC inhibitors (AID 1259364). Also: potency is read from the fitted curve at half-maximal effect.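 Also: wild-type HCT-116 cells with endogenous class I/II HDAC activity; nearly all actives have a fitted effect of over 45% in size.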 In short, it runs like this:
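HCT-116 wt cells, 1,500/well, overnight attach. Compounds (DMSO) 2 h, 37 °C. HDAC-Glo I/II, 30 min RT. Luminescence.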

Test [17] in a line: qHTS assay to identify small molecule HDAC inhibitors - cell viability counter screen (AID 1259365). In outline:
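Wild-type HCT-116 cells, 1,500/well, cultured overnight, then compound-treated 2 h at 37 C. Viability measured as ATP luminescence with CellTiter-Glo after 30 min at room temperature.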

Test [18] is described as follows: qHTS assay to identify small molecule agonists of the sonic hedgehog signaling (Shh) pathway - cell viability counter screen (AID 1259366). Also: nearly all actives have a fitted effect of over 50% in size. Also: potency is read from the fitted curve at half-maximal effect. In outline:
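NIH/3T3-derived Gli1-Luc reporter cells, 2,000 per well, received compound after 4 h and were treated about 23 h at 37C. Viability measured in the same wells by CellTiter-Fluor fluorescence after 1 h.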

The nature of test [19]: qHTS assay to identify small molecule antagonists of the sonic hedgehog signaling (Shh) pathway - cell viability counter screen (AID 1259367). Also: nearly all actives have a fitted effect of over 55% in size. Also: potency is read from the fitted curve at half-maximal effect. In outline:
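Conditioned medium drove Shh signaling in 3T3 Gli1-Luc cells exposed to compounds at 37C and 5% CO2. Viability was determined from CellTiter-Fluor fluorescence, with reagent incubated 1 hr after 23 hr of treatment.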

Test [20] addresses Androgen receptor (Homo sapiens) (UniProt P10275). Kind of test: qHTS assay to identify small molecule antagonists of the androgen receptor (AR) signaling pathway using the MDA cell line in the presence of 0.5 nM R1881 (AID 1259243). Also: nearly all actives have a fitted effect of over 50% in size. In outline:
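Luminescence from an AR/GR-responsive MMTV-luciferase construct in MDA-kb2 breast carcinoma cells, read 30 min after ONE-Glo, following 16 hr co-treatment with compounds and 0.5 nM R1881.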

The structures appear in SMILES notation. “And” between values parts separate entries of the source, which are not always exact repeats. Identical values can stand only once. Records with an inconclusive call do not appear. Where a structure was tested more than once in an assay, its records may differ in their call. The source made the active and inactive calls. Unless noted, calls follow the shape of the dose curve; as a rule, active = well fitted curve in the direction sought with a large enough effect in the repeat runs; inconclusive = weak or mixed curves; inactive = no such curve, though single readings can be large; an effect the other way counts as inactive or inconclusive.

Chain of Estrogen receptor (Homo sapiens) (P03372 whole entry, looked up): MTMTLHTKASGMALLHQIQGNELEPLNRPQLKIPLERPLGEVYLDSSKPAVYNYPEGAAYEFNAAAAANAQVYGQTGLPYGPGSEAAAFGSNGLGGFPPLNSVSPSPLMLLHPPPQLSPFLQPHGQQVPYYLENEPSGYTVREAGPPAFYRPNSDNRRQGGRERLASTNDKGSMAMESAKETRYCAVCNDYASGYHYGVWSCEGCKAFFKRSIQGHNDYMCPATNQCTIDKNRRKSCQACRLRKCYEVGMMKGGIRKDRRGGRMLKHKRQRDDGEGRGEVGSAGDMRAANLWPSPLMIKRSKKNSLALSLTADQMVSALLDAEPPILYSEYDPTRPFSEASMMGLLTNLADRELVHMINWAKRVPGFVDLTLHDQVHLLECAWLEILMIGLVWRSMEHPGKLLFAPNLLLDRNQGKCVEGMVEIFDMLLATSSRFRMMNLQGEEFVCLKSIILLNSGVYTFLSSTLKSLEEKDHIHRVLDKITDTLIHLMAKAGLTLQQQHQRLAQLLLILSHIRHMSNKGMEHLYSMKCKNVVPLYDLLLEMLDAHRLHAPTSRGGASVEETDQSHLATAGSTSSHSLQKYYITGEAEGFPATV
Chain of Androgen receptor (Homo sapiens) (P10275 whole entry, looked up): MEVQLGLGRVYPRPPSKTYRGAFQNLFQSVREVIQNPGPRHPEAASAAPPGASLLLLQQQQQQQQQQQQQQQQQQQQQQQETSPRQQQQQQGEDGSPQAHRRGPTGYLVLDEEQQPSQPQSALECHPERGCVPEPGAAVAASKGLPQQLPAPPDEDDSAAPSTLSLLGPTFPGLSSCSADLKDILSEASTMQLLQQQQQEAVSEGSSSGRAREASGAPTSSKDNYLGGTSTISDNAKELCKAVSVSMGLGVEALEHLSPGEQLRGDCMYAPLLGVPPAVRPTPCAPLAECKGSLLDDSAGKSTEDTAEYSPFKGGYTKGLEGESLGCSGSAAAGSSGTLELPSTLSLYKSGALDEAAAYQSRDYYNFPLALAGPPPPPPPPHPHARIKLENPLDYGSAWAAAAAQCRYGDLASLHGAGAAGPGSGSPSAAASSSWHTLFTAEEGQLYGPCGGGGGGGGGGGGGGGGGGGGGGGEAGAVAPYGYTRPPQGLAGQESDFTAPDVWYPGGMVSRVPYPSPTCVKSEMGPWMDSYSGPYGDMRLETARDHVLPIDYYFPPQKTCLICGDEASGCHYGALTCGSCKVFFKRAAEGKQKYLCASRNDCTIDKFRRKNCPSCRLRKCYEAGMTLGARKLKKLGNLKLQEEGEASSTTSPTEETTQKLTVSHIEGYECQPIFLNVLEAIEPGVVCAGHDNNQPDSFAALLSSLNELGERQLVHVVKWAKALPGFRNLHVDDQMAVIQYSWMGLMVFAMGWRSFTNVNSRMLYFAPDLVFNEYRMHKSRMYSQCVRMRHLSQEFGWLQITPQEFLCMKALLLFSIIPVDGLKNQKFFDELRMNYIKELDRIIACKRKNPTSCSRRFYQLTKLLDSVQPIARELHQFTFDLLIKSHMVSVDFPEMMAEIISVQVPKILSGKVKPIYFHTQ

`CC1(C)O[C@@H]2C[C@H]3[C@@H]4C[C@H](F)C5=CC(=O)CC[C@]5(C)[C@H]4[C@@H](O)C[C@]3(C)[C@]2(C(=O)CO)O1`: the Potency was 17.4 µM (active) and 10.7 µM (active) in test [1]; 38.9 µM (active) and inactive in test [3]; 43.6 µM (active) and inactive in [4]; 1.23 µM (active) and 2.68 µM (active) in test [10]; 49 µM (active) and inactive in [11]. Further, the Potency entry in [2], in test [5], in test [6], in test [7], in test [8] and in test [9] was “inactive” in each case. For the same compound, the Potency entry in test [12], in test [13], in test [14], in [16], in test [18] and in test [19] was “inactive” in each case. The compound was called inactive in test [15] and in test [17].
Take `CCC(=O)O`: the Potency result in test [1], in test [2], in [3], in test [4], in test [5] and in [6] was “inactive” each time. Further, the Potency entry in test [7], in test [8], in [9], in test [10], in test [11] and in test [12] was “inactive” each time. The Potency result in test [13], in [14], in [16], in [18] and in [19] was “inactive” each time. The compound was classed as inactive in test [15] and in [17].
As for `Nc1cc(-c2ccncc2)c[nH]c1=O`, the Potency result in [1], in [2], in test [3], in test [4], in test [6] and in test [7] was “inactive” each time. The Potency result in test [8], in [9], in test [10], in test [11], in test [12] and in test [13] was “inactive” in each case. The Potency result in [14], in [16], in [18] and in [19] was “inactive” throughout. For the same compound, the outcome in test [20], in test [15] and in test [17] was inactive.
Take `Cc1cc(O)c2c(c1)C(=O)c1cc(O)cc(O)c1C2=O`: the Potency result in test [1], in [2], in test [3], in test [4], in [5] and in test [6] was “inactive” each time. Besides, the Potency entry in [8], in [9], in test [10], in test [11], in test [14] and in [18] was “inactive” each time. Besides, the Potency entry in test [13] is “inactive and 48.6 µM (active)”; in [16], 5.32 µM (active) and 1.93 µM (active); in [19] it was “inactive and 54.5 µM (active)”. In addition, the compound was classed as inactive in test [17].
Turning to `NC(=O)NNc1ccccc1`, the Potency result in test [1], in test [2], in test [3], in test [4], in test [5] and in [7] was “inactive” in each case. Further, the Potency entry in test [8], in [9], in [10], in test [11], in test [12] and in [13] was “inactive” in each case. Besides, the Potency result in [16], in test [18] and in [19] was “inactive” each time. The compound was classed as inactive in [15] and in [17].
For the compound `O=C(c1cc(O)c(O)c(O)c1)c1ccc(O)c(O)c1O`, the Potency result in [1], in [2], in test [3], in [4], in [5] and in test [7] was “inactive” in each case. The Potency result in test [8], in test [9], in test [10], in test [11], in test [13] and in test [14] was “inactive” in each case. Moreover, in [16], the Potency result is “inactive”. For the same compound, the call in [17] was inactive. For the same compound, the Potency is 54.3 µM (active) and 54.5 µM (active) in [18]; 54.5 µM (active) in test [19].
As for `Cc1ccc(C)c(C)c1`, the Potency result in test [1], in [2], in [3], in test [4], in test [6] and in test [7] was “inactive” in each case. The Potency result in [8], in [9], in test [10], in [11], in [12] and in [13] was “inactive” throughout. Moreover, the Potency entry in test [14], in test [16], in [18] and in test [19] was “inactive” throughout. The result in test [20] and in test [17] was inactive.
For the compound `OCCOCCOCCOCCO`, the Potency entry in test [1], in test [2], in test [3], in test [4], in [5] and in [7] was “inactive” in each case. The Potency result in test [8], in test [9], in [10], in test [11], in [12] and in [13] was “inactive” each time. For the same compound, the Potency result in test [14], in test [16], in test [18] and in [19] was “inactive” each time. The result in [17] was inactive.

For the origin of these results see PubChem BioAssay (Tox21).
